Measurements from PubChem BioAssay AID602396 (The Scripps Research Institute Molecular Screening Center, 2012).
Out of some 360,000 compounds screened, about 460 (0.13%) were called active. Shown is part of a subset that was picked to be rich in actives. A number with no mark means an inactive call.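 Rule for the calls: active = inhibition above the mean inhibition of all tested compounds plus 3 SD (cut at about 73% in these data); inactive = the rest.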

Biological target: Nuclear receptor subfamily 5 group A member 2 (Homo sapiens) (UniProt O00482)
Sequence (O00482 whole entry, looked up): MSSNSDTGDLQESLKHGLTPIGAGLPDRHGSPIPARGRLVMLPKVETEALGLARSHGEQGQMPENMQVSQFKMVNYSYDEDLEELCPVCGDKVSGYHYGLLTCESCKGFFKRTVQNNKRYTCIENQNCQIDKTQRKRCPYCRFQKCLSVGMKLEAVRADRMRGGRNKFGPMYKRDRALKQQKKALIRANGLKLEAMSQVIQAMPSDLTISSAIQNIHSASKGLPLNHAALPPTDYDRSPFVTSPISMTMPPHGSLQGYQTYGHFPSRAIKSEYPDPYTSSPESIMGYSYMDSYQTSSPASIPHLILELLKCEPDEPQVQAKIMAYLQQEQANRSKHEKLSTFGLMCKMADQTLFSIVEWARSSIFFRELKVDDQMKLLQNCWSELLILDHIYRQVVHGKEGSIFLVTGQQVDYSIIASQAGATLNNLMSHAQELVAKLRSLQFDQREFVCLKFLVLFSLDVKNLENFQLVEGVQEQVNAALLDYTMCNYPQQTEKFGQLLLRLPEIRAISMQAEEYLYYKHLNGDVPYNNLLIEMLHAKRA
Assay: reduction of NR5A2-driven StAR reporter activity – cell-based, luminescence, HEK293T, StAR-luciferase reporter, primary screen (AID 602396);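 note: 0% = DMSO wells and 100% = reporter-only cells lacking LRH-1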
Conditions: LRH-1 transfected, 24 h, at 3.6 µM, stronger effect = higher value

Compound	inhibition
O=C(Nc1ccc([N+](=O)[O-])cc1)C1(c2ccccc2)CCOCC1	-9.79%
Cn1c(=O)c2c(nc(OCc3cccnc3)n2Cc2ccccc2)n(C)c1=O	-21.8%
CC1CC(c2ccccc2)n2nc(NC(=O)c3cccs3)nc2N1 (stereo not given)	5.57%
O=C(Nc1cccc(S(=O)(=O)N2CCCC2)c1)c1cncc(Br)c1	-0.97%
O=C(O)c1ccccc1C(=O)NC1=NN(c2ccccc2)CC1	-6.24%
COCCN(C(=O)C(C)N1C(=O)c2ccccc2C1=O)c1c(N)n(CC(C)C)c(=O)[nH]c1=O (stereo not given)	-4.66%
CCN(CC)S(=O)(=O)c1ccc(OC)c(NC(=O)CCc2c(C)noc2C)c1	8.03%
CCCOc1ccc(CN(CCO)CCO)cc1C(=O)OC	23.4%
Cc1nn(-c2ccccc2)c2c1C(=O)NC(=O)C(C)(C)C2	10.2%
C[C@@H]1CN([C@@H](C)CO)C(=O)CCCn2cc(nn2)CO[C@H]1CN(C)S(=O)(=O)c1ccc(-n2cccn2)cc1	1.12%
COc1ccc(CCn2c(NN=C3CCCC3)nc3c2c(=O)[nH]c(=O)n3C)cc1	14%
CCOc1ccc(CCNC(=O)COC(=O)c2ccc(C)c(S(=O)(=O)N3CCOCC3)c2)cc1OCC	-2.87%
CC(C)N(C)C(=O)CCc1nnc(CCc2c[nH]c3ccccc23)o1	18.1%
O=C(O)COc1nsnc1N1CCOCC1	-2.76%
CCc1ccc(NC(=O)CCNS(=O)(=O)c2cccs2)cc1	-12.4%
O=C(O)C1=C(C(=O)O)C2CCC1C2	-20.2%
CCn1ccnc1CN1CCCC(C(=O)c2ccc3c4c(cccc24)CC3)C1 (stereo not given)	4.32%
OCCCNc1nccc(-c2cc(Nc3cccc(Cl)c3)ncn2)n1	96.8% (active)
COc1ccc(N(C(=O)c2ccc(C)cc2)S(=O)(=O)c2cccs2)cc1	2.34%
O=C(Nc1ccc(Cl)c(Cl)c1)N1CC=C(c2ccccc2)CC1	-22.6%
Cc1ccc(CC2CC(=O)N(c3cc(C)ccc3C)C2=O)cc1 (stereo not given)	5.12%
c1cc(-c2ccc3[nH]ccc3c2)n2ccnc2c1	-8.26%
Cc1cnc(C(=O)Oc2cccc(Cl)c2Cl)cn1	10.5%

Compound	inhibition
CCC(=O)N(C)C(c1ccccc1Cl)c1nnnn1-c1c(C)cccc1C (stereo not given)	1.16%
Cc1cc(NC(=O)COC(=O)/C=C/c2ccc(C)o2)no1	-7.21%
CCOC(=O)c1sc(N(Cc2ccccc2)C(=O)CN2C(=O)CN(C)C2=O)nc1C	-6.11%
Nc1nc(SCC(=O)NNc2c(Cl)cc(Cl)cc2Cl)n[nH]1	14.2%
O=C(NCCOc1cccnc1)c1ccc(OC2CCN(Cc3ccccn3)CC2)cc1	90.4% (active)
CCC1OC(C2CC2)CC2=C1C(=O)OC(C)(C)O2 (stereo not given)	-31.2%
O=C(COC(=O)Cc1ccc(Br)cc1)Nc1c(F)c(F)c(F)c(F)c1F	1.54%
CCc1cc(=O)oc2cc(C)cc(OC(C)C(=O)O)c12 (stereo not given)	6.8%
OCC(O)CN(c1ccccc1)c1ccccc1 (stereo not given)	9.64%
Cc1ccc(S(=O)(=O)N2C3C=CC(C3)C2C(=O)O)cc1 (stereo not given)	-13.6%
CN(CCc1ccccn1)C(=O)c1ccc(OC2CCN(Cc3ccccn3)CC2)cc1	-11.4%
CCCCn1c(=S)[nH]c2ncccc2c1=O	0.69%
CSc1nnc(C2CCCN(CC(=O)Nc3ccccc3N3CCOCC3)C2)n1C(C)C (stereo not given)	-21.8%
Cc1cccc(N2CCN(C(=O)c3cc4c(=O)[nH]c5ccccc5c4n3C)CC2)c1C	11.6%
CC1CCCCC1NC(=O)CO/N=C/c1ccc(OC(F)F)cc1 (stereo not given)	6.95%
CCn1nc(C)cc1C(=O)N1CCCC(C(=O)c2cccc(OC)c2)C1 (stereo not given)	6.22%
Cc1ccc(CNC(=O)C2CCCN2S(=O)(=O)c2ccc3c(c2)C(C)(C)C(=O)N3C)cc1 (stereo not given)	4.35%
CCOC(=O)N1CCN(S(=O)(=O)c2cc3c(cc2C)NC(=O)CO3)CC1	12.8%
CCOc1ccc(NS(=O)(=O)c2cc(C)c(C)cc2C)cc1	0.32%
CCn1nc(C(=O)NNS(=O)(=O)c2cc(/C=C/C(=O)O)cc(OC)c2OC)c2ccccc2c1=O	11.4%
CC(=O)Nc1ccc(SC[C@H](Cc2ccccc2)N2CC[C@@H](C)CCC2=O)cc1	-2.81%
COc1cc(S(=O)(=O)N2CCN(C(=O)C3CC3)CC2)ccc1NC(C)=O	9.23%
CC(C)(C)c1ccc(Oc2ccc(N)cc2)cc1	80.6% (active)

Compound	inhibition
CCN(C(=O)COC(=O)CCC(=O)c1cccs1)C1CCCCC1	4.1%
CC(=O)N1CCC(C(=O)OCc2ccc(Cl)cc2)(c2ccccc2)CC1	-12.7%
COc1ccc(NC(=O)c2cccc3c2C(=O)N(CC2CCCO2)C3)cc1OC (stereo not given)	-15.8%
Cc1ccc(C)c(S(=O)(=O)Nc2cc(C)on2)c1	13.7%
Cc1ccc(NC(=O)CSc2sc3c(O)cc(=O)[nH]c3c2C#N)cc1C	6.61%
Cc1nc(COc2cc3oc(=O)cc(C)c3cc2Cl)cs1	-10.4%
Cc1cc(CNCc2c(C(=O)N(C)Cc3ccccc3)nc3ccccn23)nn1C	12.7%
COc1ccc(OCCn2ccnc2C)cc1	10.9%
CCc1c(O)cc2n(c1=O)-c1ccccc1C2(C)C	6.01%
CC1CCCCC1NC(=O)NC(=O)COC(=O)C1=NN(c2ccccc2)C(=O)CC1 (stereo not given)	-11.1%
CC12CN(NC(=O)c3ccc(Cl)cc3)C3(C#N)CC1CCC23C (stereo not given)	8.96%
Cn1c(N)cc(-c2ccc(F)cc2)c(C#N)c1=O	6%
COc1ccc(NC(=O)/C(Cl)=C(/Cl)S(=O)Cc2ccc(C)cc2)cn1 (stereo not given)	87.2% (active)
Cc1ccc(C(=O)COC(=O)CCN2C(=O)C3C4CC(C(Br)C4Br)C3C2=O)cc1 (stereo not given)	-1.24%
Cc1noc(C)c1NC(=O)Nc1cccc2c1O[C@H](CN(C)S(=O)(=O)c1c(C)noc1C)[C@@H](C)CN([C@H](C)CO)C2=O	-28.3%
C/C=C/C(=O)Nc1ccc(N2CCN(c3ccc(C(F)(F)F)cn3)CC2)nc1	-9.09%
COc1ccc(S(=O)(=O)N2CCOC23CCN(S(=O)(=O)c2ccc([N+](=O)[O-])cc2)CC3)cc1	4.75%
CCOC1CCCCC1NS(=O)(=O)c1ccc(Cl)cc1 (stereo not given)	5.98%
CCOCCCNC(=O)C(NC(=O)c1ccc(=O)[nH]c1)c1ccc(Cl)cc1 (stereo not given)	11.9%
CCCCCCCC[n+]1cccc(C(=O)N2c3c(nc(N)[nH]c3=O)NC(C)C2C)c1 (stereo not given)	4.18%
CC1CC(C)(C)CC2(C1)NC(=O)N(CC(=O)Nc1nccs1)C2=O (stereo not given)	-13.1%
Cc1cccc(C(=O)C(O)(c2ccccc2)C2CCCCC2=O)c1 (stereo not given)	-15.3%
CCN(CC)C(=O)C1=C(C)N(Cc2ccccc2)C(=O)C(CC(=O)NC(c2ccccc2)c2ccccc2)C1 (stereo not given)	-17.2%

Compound	inhibition
CCOc1ccc(Br)cc1S(=O)(=O)Nc1ccc(C(=O)OC(C)C(=O)N(C)c2ccccc2)cc1 (stereo not given)	-9.98%
CCOCCCNC(=O)c1cn(CC(C)C)c(=O)c2c1c1ccccc1n2C	0.96%
CCN(CC)CCCNC(=O)c1c(O)c2cc(F)cc3c2n(c1=O)C(C)CC3 (stereo not given)	-10.8%
CCc1ccc2[nH]c(=O)c(Cc3ccccc3)c(O)c2c1	10.4%
Cn1cnc(S(=O)(=O)N2C[C@@H](O)COC[C@@H]3O[C@H](CC(=O)NC4CCC4)CC[C@H]32)c1	-18.2%
N/C(=N\S(=O)(=O)c1cc(C(F)(F)F)cc(C(F)(F)F)c1)c1cccs1	10.3%
O=C(Nc1cc(-c2ccccc2)nn1-c1ccccc1F)c1ccc([N+](=O)[O-])cc1	-5.47%
O=C(Nc1nnc(CCN2CCCCC2)s1)c1cccc(Cl)c1	0.75%
CC1(C)C(=O)C2(CCCCC2)C(=O)OC1c1cccs1 (stereo not given)	5.23%
O=C(NC(Nc1nc2ccc([N+](=O)[O-])cc2s1)(C(F)(F)F)C(F)(F)F)c1ccccc1	97.9% (active)
Cc1cc(N2CCCC2=O)cc(C)c1S(N)(=O)=O	7.43%
CC[C@H](C)[C@@H](C(=O)N1CCNCC1)n1cc([C@@H](N)Cc2ccc(O)cc2)nn1	5.8%
C=CCn1c(SCC(=O)c2c(N)n(C)c(=O)n(C)c2=O)nc2sc(CC)cc2c1=O	-16.9%
COC(=O)C(C(=O)Nc1cccc(Cl)c1C)C1CCCC1 (stereo not given)	1.94%
Cc1ccc(OS(=O)(=O)c2ccc(-c3csc(C)n3)s2)c(C)c1	-6.88%
Cc1ccccc1/[N+]([O-])=C/c1ccncc1	13%
CCNC(=O)NNC(=O)C1CC(c2cccs2)=NO1 (stereo not given)	19.8%
CC(C)(C)Nc1nc(-c2ccccn2)nc2ccccc12	85% (active)
CC(Sc1nnc(-c2cccs2)n1C1CC1)C(=O)NCC1CCCO1 (stereo not given)	-12.2%
Cc1cccc2cc(CN(C(=O)c3cccs3)c3ccccc3)c(=O)[nH]c12	-23.1%
O=C(CSc1ccccn1)Nc1nc2c(ccc3ccccc32)s1	-23.7%
